Source: PubChem BioAssay (EPA / NIEHS)
“And” between values parts separate entries of the source, which are not always exact repeats. Equal values may be shown once. Where a structure was tested more than once in an assay, its records may differ in their call. The source made the active and inactive calls. The calls were made as follows: active = hit-call score of the fitted dose curve at least 0.9, where 1 is the maximum; inactive = score below 0.9.

These molecules were tested on Insulin Like Growth Factor 1 (IGF1), IGF1 (gene 3479) (assay: LTEA_HepaRG_IGF1: Life Technologies and Expression Analysis (LTEA) Assay for Insulin Like Growth Factor 1 (IGF1) using HepaRG (AID 2283506)). Conditions: mRNA level, 48 h; actives raise or lower the signal.
Outline: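 Using human HepaRG liver cells, IGF1 transcript induction or suppression is measured 48 h after dosing across eight concentrations capped at 100 uM. Values derive from bidirectional concentration-response fitting with DMSO as baseline.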
With CCOC(=O)C(Cl)Cc1cc(-n2nc(C)n(C(F)F)c2=O)c(F)cc1Cl (configuration not stated) the outcome was “inactive”.
CCc1nn(C)c(C(=O)NCc2ccc(C(C)(C)C)cc2)c1Cl was tested, and the AC50 was 0.782 µM (active).
COC(=O)N(OC)c1ccccc1COc1ccn(-c2ccc(Cl)cc2)n1 was tested, and the AC50 was 68.1 µM (active).
With N#CC(CCc1ccc(Cl)cc1)(Cn1cncn1)c1ccccc1 (configuration not stated) the AC50 was 50 µM (active).
In the case of CNC(=O)ON=CC(C)(C)SC, the outcome is reported as “inactive”.
In the case of CCNc1nc(Cl)nc(NC(C)C)n1, the AC50 is reported as 50 µM (active).
With CCON=C(CC)C1=C(O)CC(c2c(C)cc(C)cc2C)CC1=O (configuration not stated) the outcome was “inactive”.
In the case of CCCC1COC(Cn2cncn2)(c2ccc(Cl)cc2Cl)O1 (configuration not stated), the AC50 is reported as 25.5 µM (active).
For CCCCOC(=O)c1ccccc1C(=O)OCCCC, the outcome was “inactive”.
COC(=O)c1ccccc1C(=O)OC was tested, and the outcome was “inactive”.
With C=CCC1=C(C)C(OC(=O)C2C(C=C(C)C)C2(C)C)CC1=O (configuration not stated) the AC50 was 79.6 µM (active) and 72 µM (active) and 50 µM (active).
With COP(N)(=O)SC (configuration not stated) the outcome was “inactive”.
With O=C(O)COc1nc(Cl)c(Cl)cc1Cl the outcome was “inactive”.
In the case of COc1ccc(C(c2ccc(OC)cc2)C(Cl)(Cl)Cl)cc1, the AC50 is reported as 56.5 µM (active).
In the case of COC(=O)C=C(C)OP(=O)(OC)OC, the outcome is reported as “inactive”.
In the case of CCOc1cc(Oc2ccc(C(F)(F)F)cc2Cl)ccc1[N+](=O)[O-], the AC50 is reported as 50 µM (active).
For CCOC(=O)CC(SP(=S)(OC)OC)C(=O)OCC (configuration not stated), the outcome was “inactive”.
In the case of CNC(=S)S, the outcome is reported as “inactive”.
With CCCN(CCC)c1c([N+](=O)[O-])cc(S(N)(=O)=O)cc1[N+](=O)[O-] the AC50 was 93.4 µM (active) and the outcome was “inactive”.
In the case of CC(C)C1(C)N=C(c2nc3ccccc3cc2C(=O)O)NC1=O (configuration not stated), the outcome is reported as “inactive”.
CC(Oc1ccc(Cl)cc1Cl)C(=O)O (configuration not stated) was tested, and the outcome was “inactive”.
In the case of O=C(Nc1ccccc1)Nc1ccnc(Cl)c1, the AC50 is reported as 28.3 µM (active).
With Cc1ccc(-c2c(Cl)nc(C#N)n2S(=O)(=O)N(C)C)cc1 the AC50 was 50 µM (active).
For C#CCOS(=O)OC1CCCCC1Oc1ccc(C(C)(C)C)cc1 (configuration not stated), the AC50 was 19.5 µM (active).
With CCCCC(CC)COC(=O)c1ccccc1C(=O)OCC(CC)CCCC (configuration not stated) the outcome was “inactive”.

What follows are molecules tested on Intercellular Adhesion Molecule 1 (ICAM1), ICAM1 (gene 3383) (assay: LTEA_HepaRG_ICAM1: Life Technologies and Expression Analysis (LTEA) Assay for Intercellular Adhesion Molecule 1 (ICAM1) using HepaRG (AID 2283507)). Conditions: mRNA level, 48 h; actives raise or lower the signal.
Outline: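 ICAM1 transcript levels measured by qRT-PCR, normalized to three housekeeping genes (ACTB, GAPDH, POLR2A), after 48 h chemical exposure of HepaRG cells. Duplicate eight-point half-log series from 100 uM in 0.5% DMSO; gain or loss fitted against vehicle.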
For CCOC(=O)C(Cl)Cc1cc(-n2nc(C)n(C(F)F)c2=O)c(F)cc1Cl (configuration not stated), the outcome was “inactive”.
CCc1nn(C)c(C(=O)NCc2ccc(C(C)(C)C)cc2)c1Cl was tested, and the AC50 was 2.34 µM (active).
With COC(=O)N(OC)c1ccccc1COc1ccn(-c2ccc(Cl)cc2)n1 the AC50 was 81.2 µM (active).
With N#CC(CCc1ccc(Cl)cc1)(Cn1cncn1)c1ccccc1 (configuration not stated) the AC50 was 71.6 µM (active).
CNC(=O)ON=CC(C)(C)SC was tested, and the outcome was “inactive”.
For CCNc1nc(Cl)nc(NC(C)C)n1, the outcome was “inactive”.
CCON=C(CC)C1=C(O)CC(c2c(C)cc(C)cc2C)CC1=O (configuration not stated) was tested, and the outcome was “inactive”.
With CCCC1COC(Cn2cncn2)(c2ccc(Cl)cc2Cl)O1 (configuration not stated) the AC50 was 77.1 µM (active).
CCCCOC(=O)c1ccccc1C(=O)OCCCC was tested, and the outcome was “inactive”.
For COC(=O)c1ccccc1C(=O)OC, the outcome was “inactive”.
C=CCC1=C(C)C(OC(=O)C2C(C=C(C)C)C2(C)C)CC1=O (configuration not stated) was tested, and the outcome was “inactive”.
In the case of COP(N)(=O)SC (configuration not stated), the outcome is reported as “inactive”.
For O=C(O)COc1nc(Cl)c(Cl)cc1Cl, the outcome was “inactive”.
In the case of COc1ccc(C(c2ccc(OC)cc2)C(Cl)(Cl)Cl)cc1, the outcome is reported as “inactive”.
For COC(=O)C=C(C)OP(=O)(OC)OC, the outcome was “inactive”.
In the case of CCOc1cc(Oc2ccc(C(F)(F)F)cc2Cl)ccc1[N+](=O)[O-], the AC50 is reported as 50 µM (active).
With CCOC(=O)CC(SP(=S)(OC)OC)C(=O)OCC (configuration not stated) the outcome was “inactive”.
In the case of CNC(=S)S, the outcome is reported as “inactive”.
For CCCN(CCC)c1c([N+](=O)[O-])cc(S(N)(=O)=O)cc1[N+](=O)[O-], the AC50 was 94.8 µM (active) and 85.4 µM (active) and the outcome was “inactive”.
With CC(C)C1(C)N=C(c2nc3ccccc3cc2C(=O)O)NC1=O (configuration not stated) the outcome was “inactive”.
With CC(Oc1ccc(Cl)cc1Cl)C(=O)O (configuration not stated) the outcome was “inactive”.
In the case of O=C(Nc1ccccc1)Nc1ccnc(Cl)c1, the outcome is reported as “inactive”.
For Cc1ccc(-c2c(Cl)nc(C#N)n2S(=O)(=O)N(C)C)cc1, the outcome was “inactive”.
C#CCOS(=O)OC1CCCCC1Oc1ccc(C(C)(C)C)cc1 (configuration not stated) was tested, and the outcome was “inactive”.
In the case of CCCCC(CC)COC(=O)c1ccccc1C(=O)OCC(CC)CCCC (configuration not stated), the outcome is reported as “inactive”.
